Among the test systems are T-47D breast; MDA-MB-435 melanoma; SW-620 colon; MCF7 breast; HCT-116 colon; HCC-2998 colon; KM12 colon.
Common to all, as to test: NCI-60 one-dose screen, 48 h (100 = growth as untreated, 0 = no growth, -100 = all killed)
Common to all, as to details: 10 µM unless noted

Compounds without any hit were thinned out: in the full panel of roughly 83,000, 20% have a hit.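 Each cell line was grown in a 96-well plate and treated with one concentration of compound for 48 hours. Values below 10 were considered active.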 A number with no mark means an inactive call. The source made the active and inactive calls.

As to `COC1=CC(c2ccc[nH]2)=N/C1=C\c1[nH]c(C)c(C(=O)OCCn2cc(CCC[C@@H]3Cc4cc(O)ccc4C4CC[C@]5(C)[C@@H](O)CC[C@H]5C43)nn2)c1C` (stereo not given in full), the growth in the test with T-47D breast was 102%; with MDA-MB-435 melanoma it was 80%; in the test with SW-620 colon it was 56.3%; in the test with MCF7 breast, 96%; in the test with HCT-116 colon, 81.6%; in the test with HCC-2998 colon it was 85.7%. The growth in the test on KM12 colon is 66.9%.
As for `CSc1ccc(Cl)c(C(=O)Nc2sccc2C(N)=O)c1`, the growth with T-47D breast was 44.1%; in the test with MDA-MB-435 melanoma, 110%; in the test with SW-620 colon, 96.5%; in the test with MCF7 breast it was 64.8%; with HCT-116 colon, 109%; with HCC-2998 colon, 102%. For the same molecule, the growth in the test on KM12 colon was 99.8%.
Regarding `CCCCN1CCN(c2ccc3nc(-c4ccc5nc(-c6cc(OC)c(OC)c(OC)c6)[nH]c5c4)[nH]c3c2)CC1`, the growth with T-47D breast was 66%; in the test with MDA-MB-435 melanoma, 53.5%; in the test on SW-620 colon it was 60.3%; with MCF7 breast, 19.9%; with HCT-116 colon, 41.1%; in the test on HCC-2998 colon, 100%. Also, the growth in the test on KM12 colon was 59.3%.
As to `Cc1cc(NS(=O)(=O)c2ccccc2)c(OS(=O)(=O)c2ccccc2)cc1C`, the growth is 109% in the test with T-47D breast; 122% in the test on MDA-MB-435 melanoma; 107% in the test with SW-620 colon; 93.7% in the test on MCF7 breast; 96.1% with HCT-116 colon; 106% in the test on HCC-2998 colon. Moreover, in the test on KM12 colon, the growth was 107%.
In the case of `Cc1cccc(-c2cc(O)c(C(=O)N3CCOCC3)s2)c1`, the growth in the test on T-47D breast is 18.9%; in the test with MDA-MB-435 melanoma, -50% (active); in the test on SW-620 colon, 28%; with MCF7 breast it was 19.5%; in the test with HCT-116 colon it was 27.7%; in the test on HCC-2998 colon, 63.2%. Also, in the test on KM12 colon, the growth is 25.5%.
As to `O=C(Oc1ccc([N+](=O)[O-])cc1)c1ccc(CBr)cc1`, the growth in the test with T-47D breast was 125%; with MDA-MB-435 melanoma, 98.8%; with SW-620 colon, 94.9%; with MCF7 breast, 75.1%; with HCT-116 colon, 87.8%; with HCC-2998 colon it was 103%.
On to `CCOc1ccc(S(=O)(=O)c2ccc(C)cc2)c2c1no[n+]2[O-]`, for which the growth in the test with T-47D breast was 56.4%; with MDA-MB-435 melanoma it was 91.4%; in the test with SW-620 colon, 100%; in the test on MCF7 breast, 83.1%; in the test on HCT-116 colon it was 80.4%; in the test with HCC-2998 colon, 100%. Also, the growth in the test on KM12 colon is 93.6%.
Turning to `CC(=O)Nc1ccc(C(=O)/C=C/c2ccccc2)cc1`, the growth with T-47D breast is 74.9%; in the test on MDA-MB-435 melanoma it was 89.1%; in the test on SW-620 colon, 90.4%; with MCF7 breast, 24.3%; in the test with HCT-116 colon it was 1.2% (active); in the test on HCC-2998 colon, 88.7%. Also, the growth in the test on KM12 colon was 22.8%.
With `C=CCN1C(=O)[C@]2(SC1=S)[C@H](c1cccc(Cl)c1)CN(C)[C@]21C(=O)NC2C=CC(Cl)=C[C@H]21` (stereo not given in full), the growth in the test with T-47D breast was 15.6%; in the test on MDA-MB-435 melanoma, 55.1%; in the test on SW-620 colon, 30.8%; in the test with MCF7 breast, 16.9%; in the test with HCT-116 colon, 33.4%; with HCC-2998 colon it was 78.2%. Moreover, the growth in the test with KM12 colon is 64.1%.
Regarding `CCN(CC)CC(O)CNc1c2ccc(Cl)cc2nc2ccc(OC)cc12` (stereo not given), the growth with T-47D breast was 49.7%; with MDA-MB-435 melanoma, -72.1% (active); with SW-620 colon, -37% (active); in the test on MCF7 breast it was -0.467% (active); with HCT-116 colon, -32.1% (active); in the test on HCC-2998 colon, -92.2% (active). In addition, in the test on KM12 colon, the growth is -30.9% (active).
On to `CCNCCNc1cc(-c2ccc(Cl)cc2)c(C#N)c2nc3ccccc3n12`, for which the growth was -60% (active) with T-47D breast; -85.7% (active) with MDA-MB-435 melanoma; -71.9% (active) in the test with SW-620 colon; -22.8% (active) in the test on MCF7 breast; -78% (active) in the test on HCT-116 colon; 4.11% (active) in the test on HCC-2998 colon. In addition, in the test with KM12 colon, the growth was 27.8%.
`CCO/C=N/C1=C(C#N)C(c2ccc(OC)cc2)c2c(c3ccccc3n(C)c2=O)O1` (stereo not given): the growth in the test on T-47D breast is 101%; in the test with MDA-MB-435 melanoma, 107%; in the test with SW-620 colon, 101%; with MCF7 breast it was 94.8%; in the test with HCT-116 colon it was 102%; in the test on HCC-2998 colon it was 106%. In the test with KM12 colon, the growth is 103%.
As for `Nc1c(C(=O)Nc2ccccc2)sc2nc3c(cc12)CCCCCC3`, the growth is 38.2% with T-47D breast; -17% (active) in the test with MDA-MB-435 melanoma; 27.5% in the test on SW-620 colon; 12.1% in the test with MCF7 breast; 2.39% (active) in the test with HCT-116 colon; 13.4% with HCC-2998 colon. Besides, the growth in the test on KM12 colon was 15.8%.
For `CC(=O)C(C(C)=O)c1nc2sc3cc(Cl)ccc3n2c(=N)c1C#N`, the growth was 75.8% with T-47D breast; 111% in the test on MDA-MB-435 melanoma; 95.9% in the test on SW-620 colon; 57.9% in the test on MCF7 breast; 87.5% in the test with HCT-116 colon; 106% with HCC-2998 colon. Besides, in the test on KM12 colon, the growth was 82.4%.
For `CO/C(=C1/NC(=O)C(Cc2ccc(O)c(Br)c2)N(C)C(=O)C(C)NC(=O)CCC/C=C(\C)CCC(C)OC1=O)c1ccccc1` (stereo not given), the growth was -0.228% (active) with T-47D breast; 3.86% (active) with MDA-MB-435 melanoma; 18.2% with SW-620 colon; -17.5% (active) with MCF7 breast; 8.19% (active) in the test with HCT-116 colon; -36.6% (active) in the test with HCC-2998 colon. The growth in the test on KM12 colon was 26.9%.
As to `COc1cc2c(cc1OC)-c1ccc3cc4c(cc3c1N(CCCn1ccnc1)C2)OCO4`, the growth is -18.4% (active) in the test with T-47D breast; 61.1% with MDA-MB-435 melanoma; 39.3% in the test with SW-620 colon; 14% in the test on MCF7 breast; 20% in the test on HCT-116 colon; 82.8% with HCC-2998 colon. The growth in the test on KM12 colon is 76.1%.
As to `NS(=O)(=O)c1cnccc1-n1ccc(=O)c(S(N)(=O)=O)c1`, the growth is 84.5% in the test with T-47D breast; 91.7% in the test with MDA-MB-435 melanoma; 97% with SW-620 colon; 88.8% in the test with MCF7 breast; 92.5% in the test with HCT-116 colon; 104% in the test on HCC-2998 colon. The growth in the test on KM12 colon is 93.3%.
As for `Cc1cc(C(c2ccccc2)c2ccccc2)ccc1NS(=O)(=O)c1ccccc1`, the growth is 85.6% in the test with T-47D breast; 114% in the test on MDA-MB-435 melanoma; 101% in the test on SW-620 colon; 88.3% with MCF7 breast; 82.1% with HCT-116 colon; 104% in the test with HCC-2998 colon. Besides, in the test on KM12 colon, the growth is 97.7%.

Values taken from PubChem BioAssay (NCI).
